# DT40 TDP1 no CPT: qHTS for Inhibitors of human tyrosyl-DNA phosphodiesterase 1 (TDP1): qHTS in cells in absence of CPT | DT40 Tdp1-/- hTDP1 cells, no CPT, ATP luminescence, 48 h | Potency, µM (top dose mostly 46.2 µM), inactives show at the highest dose activity change, negative = growth inhibition, actives largely listed as inhibitors | 420,000 compounds, 15% hits | AID 686978, 2013; further: potency means the concentration at half of the fitted maximal effect; nearly all actives have a fitted effect of over 55% in size
#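 Readout: luminescence from CellTiter-Glo after 30 min in the dark at RT. Cells: DT40 Tdp1-/- with stable hTDP1, 400/well. Exposure: compounds alone, ≥48 hr, 37 °C.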
# HT1080-NT tox: kills 2HG-producing HT-1080-NT fibrosarcoma cells; Potency, µM (top dose mostly 46.1 µM), inactives show at the highest dose activity, negative = less viability, most hits filed as cytotoxic; 360,000 compounds, 1.6% hits; HT-1080-NT fibrosarcoma viability, CellTiter-Glo ATP luminescence, 48 h;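 further: NT is the 2HG producing partner of a matched IDH1 knockdown line; potency means the concentration at half of the fitted maximal effect; 0% = DMSO-treated cells and -100% = media-only wells without cells; nearly all actives have a fitted effect of over 55% in size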
#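 750 cells/well, RPMI + 5% FBS; 2 h settle, compound pin-transfer, 48 h at 37 degrees C. CellTiter-Glo 10 min RT, luminescence. Normalized to DMSO and media-only wells.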
# IL-1B inflam inh: blocks inflammasome-driven IL-1 beta release | activity change, % at 57.5 µM | THP-1 LPS/ATP IL-1B secretion, AlphaLISA, 16 h; hits give low values | 360,000 compounds, 4.7% hits; in the data active means activity change below about -50%; inconclusive means mostly about -30% to -49%
#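 THP-1 cells pretreated 1 hr with compounds (up to 57.5 uM final), then stimulated with LPS (250 ng/mL final) plus ATP (1.25 mM final); secreted IL-1B measured by AlphaLISA after 16 hr, decreased signal indicating inhibition.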
# DT40 TDP1 CPT: DT40-hTDP1 cell growth loss with CPT; 420,000 compounds, 12% hits; Potency, µM (highest dose often 46.2 µM), for inactives: at the highest dose activity change, negative = growth inhibition, hits mostly inhibitors; chicken DT40 Tdp1-/-;hTDP1 cells + 20 nM CPT, ATP luminescence, 48 h; AID 686979; further: potency means the concentration at half of the fitted maximal effect; nearly all actives have a fitted effect of over 55% in size
#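 Cell growth measured by CellTiter-Glo luminescence after a minimum 48 h, 37 C compound exposure with 20 nM CPT in Tdp1-knockout DT40 cells stably expressing hTDP1, seeded 400/well; qHTS titration format.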
# HT1080 IDH1KD tx: toxicity to HT-1080 IDH1 knockdown cells (counter line) | HT-1080 IDH1 knockdown viability, ATP luminescence, 48 h | Potency, µM (doses to about 46.1 µM), inactives show at the top dose activity, negative = toxicity, most hits filed as cytotoxic | 360,000 compounds, 2% hits;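 further: potency means the concentration at half of the fitted maximal effect; 0% = DMSO wells and -100% = cell-free medium wells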
#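 Using the IDH1-knockdown HT-1080 line run in the same batch and compound series as the NT line, viability after 48 h at 37 °C was determined by CellTiter-Glo luminescence and expressed as % activity.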
# Numbers without * were called inactive; ? = inconclusive; · = not tested or not shown; [ ] = remark or other dose. This is a sample that favours compounds with a hit; in the whole collection about 19% have one here. Unless noted, the call rests on the fitted dose curve; in most records, active means well fitted curve in the direction sought with a large enough effect; inconclusive means small, poorly fitted or top-dose-only effect, or another doubt; inactive means no such curve, though single readings can be large; an effect the other way counts as inactive or inconclusive. Unless noted, on the % scale 0 is the no-effect control and ±100 the full control effect.
SMILES,DT40 TDP1 no CPT,HT1080-NT tox,IL-1B inflam inh,DT40 TDP1 CPT,HT1080 IDH1KD tx
O=C(c1ccccc1Br)N(Cc1ccccc1)c1ccccc1,12µM*,-10%,-57*,21µM*,-9%
CCCc1ccc(NC(=O)C2CCN(c3cnccn3)CC2)cc1,23µM*,-15%,-10,16µM*,?
CN(CCCNC(=O)Cn1c(=O)c2cccn2c2ccccc21)Cc1ccccc1,5%,12%,?,-11%,-1%
CCOC(=O)c1c(C)n(-c2ccccc2)c2ccc(OC(=O)c3ccc(OCC)c(OCC)c3)cc12,18µM*,·,·,?,·
CCCNC(=O)c1sc2c(c1C(=O)Nc1ccccn1)CCCC2,18µM*,-3%,-8,26µM*,-3%
COc1cc(C=C2C(=O)OC(c3ccccc3)OC2=O)cc(Br)c1O (stereo not given),23µM*,11%,13,?,5%
Clc1ccc(N2CCN(Cc3ccco3)CC2)cc1,?,2%,-12,-24%,-1%
Cc1ccc(Cc2c(-c3ccc(F)cc3)nc3ccc(Br)cn23)cc1,?,-4%,4,?,-2%
COc1cccc2c1Oc1ncccc1N(C(=O)CCC(=O)NCCC(C)C)C2,-19%,·,·,-26%,·
Cc1cc(C)c2[nH]c(O)c(N=NC3=NC(=O)CS3)c2c1,?,1%,-7,-13%,8%
CN1C(=O)NC(c2cccc([N+](=O)[O-])c2)C2=C1CCCC2=O (stereo not given),1%,2%,18,3%,0%
COc1ccccc1-c1ccc([C@@H]2C[C@H]3[C@@H](CN2)CON3C)cc1,-30%,-5%,-4,-19%,-3%
CCN1C(=O)[C@H]2[C@@H](c3ccc(-c4ccc(OC)cc4)cc3)N3CCC[C@@]3(C(=O)OC)[C@H]2C1=O,15µM*,9%,14,?,-1%
Cc1ccc(F)cc1C(=O)N1CCCCC1c1cc(C(=O)Nc2ccccc2)no1 (stereo not given),?,23%,0,?,12%
COc1ccc2noc3c2c1C(=O)c1ccccc1-3,18µM*,-23%,?,15µM*,-27%
Cc1cccc(C)c1N1CCN(S(=O)(=O)c2ccc(F)cc2)CC1,16µM*,-1%,-9,?,0%
COc1cc(=O)n2c(c1C(=O)N(C)Cc1nonc1C)CCN(Cc1cccc(Cl)c1)CC2,-13%,·,·,4%[9.04 µM],·
COc1ccc(C)cc1NS(=O)(=O)c1ccc2c(c1)N(C)CCO2,15µM*,4%,20,?,-6%
Cc1ccnc(NC(=O)c2c(-c3ccccc3Cl)noc2C)c1,-28%,9%,21,?,3%
CCOC(=O)c1cc2n(n1)C(C(F)(F)F)CC(C)N2 (stereo not given),-9%,9%,11,-15%,15%
CN(C)CCN(Cc1ccco1)c1ccccn1,-2%,6%,-10,20%,19%
O=C(Cc1ccc(Br)cc1)Nc1ccc(S(=O)(=O)NCC2CCCO2)cc1 (stereo not given),18µM*,-20%,-14,12µM*,-11%
Cc1onc(NC(=O)c2ccc(Cl)cc2Cl)c1Br,10µM*,18%,-11,?,-6%
COc1cccc(/C=N/Nc2nc(Nc3ccccc3)nc(-n3nc(C)cc3C)n2)c1O,0.58µM*,6.5µM*,0,0.82µM*,7.3µM*
Cc1ccn2c(-c3n[nH]c(=S)n3Cc3ccccc3)c(C)nc2c1,?,11%,12,-3%,-1%
SMILES,DT40 TDP1 no CPT,HT1080-NT tox,IL-1B inflam inh,DT40 TDP1 CPT,HT1080 IDH1KD tx
C[C@H]1C=C(C(=O)NC2CC2)O[C@@H](OCc2ccc(CO)cc2)C1,-15%,4%,33,-2%,8%
COc1cc2c(cc1OC)-c1cc(OCCN3CCOCC3)nc(=O)n1CC2,?,-8%,20,23µM*,-2%
O=C(c1ccc2c(c1)OCCO2)N(Cc1cccnc1)c1nc2c(F)cccc2s1,?,·,·,21µM*,·
COc1cccc(C(=O)N2CCC2(C)C(=O)O)c1 (stereo not given),1%,26%,0,-14%,13%
COc1ccc(CNC(=O)CN2CCN(c3ccccc3)CC2)cc1,-2%,2%,-28,-8%,0%
CCOC(=O)c1nncc(-c2ccccc2)n1,7%,8%,-14,12%,15%
CCOc1ccc(C(=O)CCc2nc3ccccc3s2)cc1,-18%,?,-4,-10%,?
Cc1cccc(-c2noc(CNC(=O)c3ccccc3Br)n2)c1,?,·,·,-17%,·
c1ccc(-c2c[nH]c3[n+]2CCCCC3)cc1,9.2µM*,-1%,8,-29%,-5%[9.24 µM]
COc1ccccc1N(CC(O)COc1ccccc1)S(=O)(=O)c1ccccc1 (stereo not given),?,8%,0,?,9%
O=C1NCCCc2c1oc1ccc(O)cc21,?,6%,13,?,-17%
CCN(CC)c1ncnc2c1cnn2-c1cc(Cl)ccc1C,21µM*,·,·,21µM*,·
COc1ccc(C(=O)NCC(c2cccnc2)N2CCN(c3ccccc3)CC2)cc1OC (stereo not given),-21%,0%,21,?,-8%
CCc1ccc(NC(=O)c2cc(S(=O)(=O)NC3CCCC3)ccc2F)cc1,16µM*,·,·,13µM*,·
CN1C(=O)/C(=C\C(=O)c2cccs2)c2ccccc21,9.2µM*,10µM*,-103*,13µM*,?
Cc1ccc(C)c(N2CCN(C(=O)c3ccc(NC(=O)c4nsc5ccccc45)cc3)CC2)c1,18µM*,·,·,21µM*,·
c1ccc(C(c2ccccc2)c2noc(CN3CCN(C4CCCC4)CC3)n2)cc1,21µM*,-9%,-15,?,-9%
Cc1ccc(C(C)C)c(OCC(=O)Nc2ccc(N3CCOCC3)cc2N2CCOCC2)c1,18µM*,2%,-1,23µM*,2%
Cc1cc(C(=O)CN2C(=O)C(=O)N(Cc3ccccc3)C2=O)c(C)n1-c1ccccc1F,?,0%,-11,-6%,-27%
CN1c2ccccc2C(C)(C)C12C=Nc1c(cc(N3CCOCC3)c3ccccc13)O2 (stereo not given),?,-10%,-5,?,-18%

# Screening data: PubChem BioAssay, National Center for Advancing Translational Sciences (NCATS)
